Test systems include SR leukemia; RPMI-8226 leukemia; OVCAR-8 ovarian; OVCAR-5 ovarian; OVCAR-4 ovarian; SK-OV-3 ovarian; IGROV1 ovarian; OVCAR-3 ovarian; HS 578T breast; T-47D breast; BT-549 breast; MDA-MB-435 melanoma; SW-620 colon; MCF7 breast; HCT-116 colon; HCC-2998 colon; KM12 colon; NCI/ADR-RES ovarian.
What all share (assay): NCI-60 one-dose screen, 48 h (100 = growth as untreated, 0 = no growth, -100 = all killed)
Common to all, as to conditions: 10 µM unless noted

This is part of a sample that, as a whole, favours compounds with a hit. Of some 83,000 tested, about 20% had one in any assay.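 Plates (96-well) were seeded with cells, treated with compound at one concentration, and incubated for 48 hours before percent growth was determined.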 Values without a mark were called inactive. Activity calls are given as the source filed them. How the source made its calls: active means growth percent below 10; inactive means the rest.

For `COc1ccc(/C=C(\C#N)c2cc3ccccc3[nH]2)cc1`, the growth is 11.4% in the test with SR leukemia; 14.9% with RPMI-8226 leukemia; 32% in the test with OVCAR-8 ovarian; 42.5% in the test with OVCAR-5 ovarian; 62.4% in the test with OVCAR-4 ovarian; 47.7% in the test on SK-OV-3 ovarian. In addition, the growth in the test on IGROV1 ovarian is 45.7%; in the test with OVCAR-3 ovarian, 14.1%; with HS 578T breast, 22.9%; with T-47D breast, 28.3%; with BT-549 breast it was 40.9%; in the test with MDA-MB-435 melanoma it was -32.6% (active). Besides, the growth was 9.82% (active) with SW-620 colon, 13.3% with MCF7 breast, 12.5% in the test on HCT-116 colon and 39% in the test with HCC-2998 colon.
Consider `CC[C@@H]1NC(=O)[C@H]([C@H](O)[C@H](C)C/C=C/c2ccc(CN3C(=O)C(C)=C(C)C3=O)cc2)N(C)C(=O)[C@H](C(C)C)N(C)C(=O)[C@H](CC(C)C)N(C)C(=O)[C@H](CC(C)C)N(C)C(=O)[C@@H](C)NC(=O)[C@H](C)NC(=O)[C@H](CC(C)C)N(C)C(=O)[C@H](C(C)C)NC(=O)[C@H](CC(C)C)N(C)C(=O)CN(C)C1=O`, for which the growth in the test with SR leukemia is 46.9%; with RPMI-8226 leukemia it was 53.3%; in the test on OVCAR-8 ovarian, 78.5%; in the test with OVCAR-5 ovarian, 75.9%; with OVCAR-4 ovarian it was 74.4%; in the test on SK-OV-3 ovarian it was 83.4%. The growth in the test on IGROV1 ovarian is 68.6%; in the test with OVCAR-3 ovarian, 76.7%; in the test with HS 578T breast, 83.9%; in the test with T-47D breast, 54.7%; in the test with BT-549 breast, 82.4%; in the test with MDA-MB-435 melanoma, 82.7%. Also, the growth in the test with SW-620 colon is 97.7%; with MCF7 breast, 50.9%; with HCT-116 colon it was 54.8%; with HCC-2998 colon, 87.2%; with KM12 colon, 78.7%.
Consider `COc1cccc(NC(=O)c2sc3nc(C)c(C(O)c4ccccc4)cc3c2N)c1` (stereo not given), for which the growth in the test with SR leukemia was 6.69% (active); with RPMI-8226 leukemia it was 13.8%; with OVCAR-8 ovarian, 8.45% (active); in the test with OVCAR-5 ovarian, 47.5%; in the test with OVCAR-4 ovarian it was 70.3%; in the test on SK-OV-3 ovarian, 12.5%. Moreover, the growth with IGROV1 ovarian was 25.7%; in the test with OVCAR-3 ovarian, -10.4% (active); with HS 578T breast, 14.6%; in the test with T-47D breast, 35.3%; with BT-549 breast, 55.6%; in the test on MDA-MB-435 melanoma, 5.31% (active). Further, the growth with SW-620 colon was 26.5%; in the test on MCF7 breast it was 17.9%; in the test on HCT-116 colon it was 8.89% (active); in the test with HCC-2998 colon, 9.98% (active); with KM12 colon, 18%.
Take `COc1cc(/C=C2/C=C(c3ccc(C(C)(C)C)cc3)N(CCc3ccc(S(N)(=O)=O)cc3)C2=O)cc(OC)c1OC`: the growth with SR leukemia is 18.4%; with RPMI-8226 leukemia, -5.19% (active); with OVCAR-8 ovarian, 57.4%; in the test on OVCAR-5 ovarian, 91.4%; with OVCAR-4 ovarian, 54.7%; in the test with SK-OV-3 ovarian, 79.9%. In addition, the growth in the test with IGROV1 ovarian is 70.5%; in the test on OVCAR-3 ovarian, 48.8%; with HS 578T breast it was 69.6%; with NCI/ADR-RES ovarian it was 71.8%; in the test on BT-549 breast, 48.1%; in the test on MDA-MB-435 melanoma, 52.8%. Further, the growth is 63.3% in the test on SW-620 colon; 13.1% in the test with MCF7 breast; 23.5% with HCT-116 colon; 32.2% with HCC-2998 colon; 43.8% in the test with KM12 colon.
As for `NC(=O)c1c(NC(=O)/C=C/c2cccs2)sc2c1CCC(=O)C2`, the growth in the test with SR leukemia is 11.2%; in the test on RPMI-8226 leukemia, -9.58% (active); in the test with OVCAR-8 ovarian, 20.2%; with OVCAR-5 ovarian, 79.3%; in the test with OVCAR-4 ovarian it was 14.2%; in the test with SK-OV-3 ovarian, 94.7%. Moreover, the growth with IGROV1 ovarian was 24.4%; in the test with OVCAR-3 ovarian it was 13.8%; with HS 578T breast, 26.7%; in the test on T-47D breast, 16.2%; with BT-549 breast, 20.1%; in the test on MDA-MB-435 melanoma, 14.2%. Besides, the growth with SW-620 colon is 15.1%; in the test with MCF7 breast, 14.1%; in the test with HCT-116 colon, 8.1% (active); in the test on HCC-2998 colon, 85.2%; with KM12 colon, 14.8%.
As for `CCOC(=O)c1cc2c(n1Cc1cc(OC)cc(OC)c1Br)-c1nc(NC(C)=O)sc1CCC2`, the growth is 58.9% in the test on SR leukemia; 60.5% in the test on RPMI-8226 leukemia; 64.9% with OVCAR-8 ovarian; 115% with OVCAR-5 ovarian; 73.4% with OVCAR-4 ovarian; 82.1% in the test with SK-OV-3 ovarian. Besides, the growth with IGROV1 ovarian was 87.5%; in the test on OVCAR-3 ovarian it was 81.4%; in the test with HS 578T breast, 64.6%; in the test on NCI/ADR-RES ovarian it was 78.6%; with BT-549 breast, 92.9%; in the test with MDA-MB-435 melanoma it was 83.9%. The growth is 81.3% in the test with SW-620 colon; 57.6% in the test on MCF7 breast; 78.2% with HCT-116 colon; 72.7% in the test with HCC-2998 colon; 67.6% with KM12 colon.
In the case of `CC[C@]1(O)CC2CN(CCc3c([nH]c4ccccc34)C(C(=O)OC)(c3cc4c(cc3OC)N(C=O)[C@H]3[C@@](O)(C(=O)OC)[C@H](OC(C)=O)[C@]5(CC)[C@@H]6C[C@@H]6CN6CC[C@]43[C@@H]65)C2)C1` (stereo not given in full), the growth is 12.7% with SR leukemia; 23.4% in the test on RPMI-8226 leukemia; 10.3% in the test on OVCAR-8 ovarian; 29.6% in the test with OVCAR-5 ovarian; 45.5% with OVCAR-4 ovarian; -17.7% (active) with SK-OV-3 ovarian. Besides, the growth in the test on IGROV1 ovarian was 8.34% (active); in the test with OVCAR-3 ovarian it was -53.6% (active); in the test on HS 578T breast, -2.32% (active); in the test with NCI/ADR-RES ovarian, -6.57% (active); with BT-549 breast, -2.67% (active); in the test with MDA-MB-435 melanoma, -53.2% (active). Moreover, the growth in the test on SW-620 colon is 23.1%; in the test with MCF7 breast, 12.1%; in the test on HCT-116 colon, -17.5% (active); with HCC-2998 colon, 12.2%; with KM12 colon, -17.5% (active).
Consider `CCN1C(=O)/C(=c2\sc3n(c2=O)C2C(NN=3)N(CC)C(=O)N2CC)c2ccccc21` (stereo not given), for which the growth in the test on SR leukemia is 15.3%; with RPMI-8226 leukemia, 50.8%; in the test on OVCAR-8 ovarian, 31.8%; in the test with OVCAR-5 ovarian it was 54.2%; in the test on OVCAR-4 ovarian, 49.5%; with SK-OV-3 ovarian, 54.5%. In addition, the growth in the test with IGROV1 ovarian was 29%; with OVCAR-3 ovarian, -19% (active); with HS 578T breast, 24.4%; with T-47D breast, 39.5%; in the test with BT-549 breast it was 17.8%; in the test on MDA-MB-435 melanoma, -32.6% (active). For the same molecule, the growth with SW-620 colon is 29.7%; in the test on MCF7 breast, 26%; in the test with HCT-116 colon it was 9.36% (active); in the test with HCC-2998 colon it was 30%; in the test on KM12 colon, 13.7%.
